Counter-ions that a name gives are not always drawn.
System: Drosophila S2 cl14 SmoIP sensor cells
Assay: normalized SmoIP GFP fluorescence (untreated unstimulated = 0%, untreated Hh-stimulated = 100%); higher = more Smo activation sensor fluorescence
Details: compound concentration: 2 uM, 24 h
[1] = stimulation: Hh conditioned medium (+Hh)
[2] = stimulation: mock conditioned medium (-Hh)
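Note: flow cytometry read-out as median GFP intensity of gated cells, compounds added 30 min before Hh-conditioned or mock medium, mock-treated cells serving as unstimulated baseline.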

SMILES | normalized SmoIP GFP fluorescence [1] [%] | normalized SmoIP GFP fluorescence [2] [%]
CCCN1C[C@H](CSC)C[C@@H]2c3cccc4[nH]cc(c34)C[C@H]21 [Pergolide-mesylate] | 119 | -0.889
C[C@H]1CCC/C=C/[C@@H]2C[C@H](O)C[C@H]2[C@H](O)/C=C/C(=O)O1 [brefeldin-a] | 101 | -4.58
C[C@]12CC[C@H]3[C@@H](CC[C@@]45O[C@@H]4C(O)=C(C#N)C[C@]35C)[C@@H]1CC[C@@H]2O [Trilostane] | 109 | -0.265
O=C(O)CNC(=O)c1c(O)c2ccccc2n(Cc2ccccc2)c1=O | 109 | -2.82
C=C1C[C@@H]2[C@H](CC[C@]3(C)C(=O)CC[C@@H]23)[C@@]2(C)C=CC(=O)C=C12 [Exemestane] | 115 | -5.01
O=C(NCC1CCOCC1)c1cnc(Nc2ccc(Cl)cc2Cl)nc1C(F)(F)F | 102 | -1.63
CC(=O)Nc1ccc(OC[C@](C)(O)C(=O)Nc2ccc([N+](=O)[O-])c(C(F)(F)F)c2)cc1 [Andarine] | 107 | 0.274
[O-][n+]1ccccc1[S-].[O-][n+]1ccccc1[S-].[Zn+2] [zinc-pyrithione] | 131 | 2.35
CCc1c(C(=O)C(N)=O)c2c(OCC(=O)O)cccc2n1Cc1ccccc1 | – | 4.26
Cc1cccc(C)c1NC(=O)CN1CCCC1=O [Nefiracetam(Translon)] | 138 | -10.8
Cc1cccc(Cc2c[nH]cn2)c1C [detomidine-hcl] | 139 | -8.77
Cc1cccc([C@H](C)c2c[nH]cn2)c1C [dexmedetomidine] | 108 | -2.59
CCCN1CCOC2c3cc(O)ccc3OCC21 (stereo unspecified) | 113 | -13.6
CN1CCCCC1Cn1cc(C(=O)c2cc([N+](=O)[O-])ccc2I)c2ccccc21 (stereo unspecified) | – | 32.3
C[C@](O)(COc1ccc(C#N)cc1)C(=O)Nc1ccc(C#N)c(C(F)(F)F)c1 [Ostarine] | 119 | 2.97
CCN(CC)C(=O)c1ccc(C2=CC3(CCNCC3)Oc3cccc(O)c32)cc1 | 99.7 | 2.11
CN1[C@@H]2C[C@@H](OC(=O)[C@H](CO)c3ccccc3)C[C@H]1[C@@H]1O[C@@H]12 [Scopolamine-hydrobromide] | 113 | -17.7
C[C@]12N[C@H](Cc3ccccc31)c1ccccc12 [mk-801-maleate] | 103 | -3.16
CC(C)(C)c1cc(C=C(C#N)C#N)cc(Br)c1O [ag-1024-tyrphostin] | – | 14.2
CN1CCc2cc3c(cc2[C@H]1[C@@H]1OC(=O)c2c1ccc1c2OCO1)OCO3 [bicuculline] | 101 | -3.9
N[C@@H]1C[C@H]1c1ccccc1 [tranylcypromine-2-pcpa-hcl] | 109 | -1.34
COc1ccc(C(CN(C)C)C2(O)CCCCC2)cc1 (stereo unspecified) [Venlafaxine-hydrochloride] | – | -2.42
Cc1cc(SCc2sc(-c3ccc(C(F)(F)F)c(F)c3)nc2C)ccc1OCC(=O)O | 106 | -1.74
C#C[C@]1(O)C=C[C@H]2[C@@H]3CCC4=CC(=O)CC[C@@H]4[C@H]3CC[C@@]21CC [Gestodene] | – | 5.45
CNCC(=O)c1ccc(O)c(O)c1 [adrenalone-hcl] | 106 | -3.39
N#CC(C#N)=Cc1ccc(O)c(O)c1 [ag-18-tyrphostin-23] | 147 | -12
CCN1CCN(C(=O)Cc2ccc(Nc3ncc(F)c(Nc4ccc(C(=O)Nc5ccccc5Cl)cc4)n3)cc2)CC1 [Aurora-A-Inhibitor-I] | 151 | 2.11

SMILES | normalized SmoIP GFP fluorescence [1] [%] | normalized SmoIP GFP fluorescence [2] [%]
COc1ccc(C(=O)N2CCCC2=O)cc1 [Aniracetam] | 104 | -0.588
CCC(COC(=O)c1cc(OC)c(OC)c(OC)c1)(c1ccccc1)N(C)C (stereo unspecified) [trimebutine] | 111 | -15.8
CC[C@@]1(O)C(=O)OCc2c1cc1n(c2=O)Cc2cc3ccccc3nc2-1 [Camptothecine] | 33.6 | 2.64
C[C@@H]1O[C@@H](O[C@H]2C[C@@H](O)[C@]3(CO)[C@H]4[C@H](O)C[C@]5(C)[C@@H](C6=CC(=O)OC6)CC[C@]5(O)[C@@H]4CC[C@]3(O)C2)[C@H](O)[C@H](O)[C@H]1O [ouabain] | 102 | -2.08
COC(=O)C1=CCCN(C)C1 [arecoline] | 130 | -12.4
C[C@H]1CNCCc2ccc(Cl)cc21 [lorcaserin-hcl] | 99.3 | -2.48
O=C(O[C@H]1C[N+]2(CCCOc3ccccc3)CCC1CC2)C(O)(c1cccs1)c1cccs1 [aclidinium-bromide] | 97.3 | -4.58
Fc1cc(F)c2c(c1)[C@H]1C=CC[C@H]1C(c1cccnc1)N2 (stereo partly specified) [golgicide-a] | 101 | -5.15
C[C@]12CC[C@H](O)CC1=CC[C@@H]1[C@@H]2CC[C@]2(C)C(=O)CC[C@@H]12 [Dehydroepiandrosterone(DHEA)] | 134 | -12.4
COC[C@H]1OC(=O)c2coc3c2[C@@]1(C)C1=C(C3=O)[C@@H]2CCC(=O)[C@@]2(C)C[C@H]1OC(C)=O [wortmannin] | 73.6 | 9.08
Cn1cc(C2=C(c3cn(C4CCN(Cc5ccccn5)CC4)c4ccccc34)C(=O)NC2=O)c2ccccc21 [Enzastaurin] | 135 | 38.2
Cc1ccccc1-n1c(Cn2ncc3c(N)ncnc32)nc2cccc(C)c2c1=O | 115 | -6.79
C=CC[C@]1(O)CC[C@H]2[C@@H]3CCC4=CC(=O)CCC4=C3C=C[C@@]21C [altrenogest] | 109 | -1.23
C[C@]12CCC(=O)C(O)=C1CC[C@@H]1[C@@H]2CC[C@]2(C)C(=O)CC[C@@H]12 [Formestane] | 93.9 | -2.2
CN1CCN(c2nc3ccccc3nc2Cl)CC1 | 105 | -1.34
CCN(C)C(=O)Oc1cccc([C@H](C)N(C)C)c1 [rivastigmine-tartrate-exelon] | 95.8 | -3.05
CN1[C@@H]2CC(O)C[C@H]1[C@@H]1O[C@@H]12 (stereo partly specified) [scopine] | 142 | -12
CN1c2ccccc2C(NCCCCCCC(=O)O)c2ccc(Cl)cc2S1(=O)=O (stereo unspecified) [Tianeptine-sodium-salt] | 110 | 0.274
CN1CCC(c2c[nH]c3ccc(O)cc23)CC1 | 111 | -2.82
COc1cc(-n2c(=S)[nH]c3ccccc3c2=O)c(Cl)cc1Cl [mdivi-1] | 108 | -1.34
Cc1sc2c(c1C)C(c1ccc(Cl)cc1)=N[C@@H](CC(=O)Nc1ccc(O)cc1)c1nnc(C)n1-2 | 102 | -1.34
Cc1cccc(C(C)c2c[nH]cn2)c1C (stereo unspecified) [medetomidine-hcl] | 108 | -1.63
CCOc1ccccc1-n1c(C(C)N2CCN(C(=O)COc3ccc(Cl)cc3)CC2)nc2ccccc2c1=O (stereo unspecified) [erastin] | 134 | 3.66
C[N+](C)(C)CCCCCCCCCC[N+](C)(C)C [decamethonium-bromide] | 104 | -5.04
CNCC(O)c1ccc(O)cc1 (stereo unspecified) [synephrine-hcl] | 140 | -9.85
O=c1[nH]c2ccc(Cl)cc2c(N[C@@H]2CN3CCC2CC3)c1-c1nc2ccccc2[nH]1 [chir-124] | 253 | 23.9
